Calls of active or inactive are those of the source.
Columns and labels:
Albumin (Bos taurus) = Albumin (Bos taurus) (UniProt P02769); assay: compounds binding labelled BSA control protein – biochemical, small-molecule microarray, Alexa647 label, 635/667 nm fluorescence, artefact control for SMM control protein annotation, profiling panel (AID 1118); details: BSA-A647 binding, fluorescence 635 nm, higher = more signal;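 further: score merges 667 nm emission intensity and signal-to-noise per printed compound spot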
[1] = probe aXIP binding to arrayed compounds – biochemical, NeuroSMM set, 635/667 nm fluorescence, primary screen (AID 1119); details: small-molecule microarray, higher = more signal, called active from +8 up or from −8 down;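 further: probe is the protein aXip251-270 applied at 1 µg/mL to compound-printed slides; binding of probe to printed compounds measured as 667 nm fluorescence plus signal to noise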
[2] = probe aNOTCH3 binding on compound microarray – biochemical, small-molecule microarray, 635/667 nm fluorescence, primary screen (AID 1120); details: higher = more signal;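 further: probe is a biotin-tagged antibody raised against NOTCH3 rather than NOTCH3 protein; score merges spot fluorescence near 667 nm with spot signal to noise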
[3] = probe aNOTCH2 binding on compound microarray – biochemical, small-molecule microarray, 635/667 nm fluorescence, primary screen (AID 1121); details: higher = more signal;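 further: score merges feature fluorescence read at 667 nm with its signal to noise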
[4] = target: Carbonic anhydrase 2 (Homo sapiens) (UniProt P00918); assay: compounds binding carbonic anhydrase 2 – biochemical, small-molecule microarray, Alexa647-labelled CAII, profiling panel (AID 1122); details: CAII-A647 binding fluorescence, higher = more signal
[5] = COS7 lysate on small-molecule microarray, probe aHis, 635 nm (AID 1123); details: COS7 cell lysate, fluorescence, higher = more signal;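 further: z-score combines 667nm fluorescence intensity with signal-to-noise per printed compound spot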
[6] = probe aLAP1 signal on lysate-treated microarray – cell lysate, small-molecule microarray, COS7 lysate, primary screen (AID 1124); details: probe aLAP1, fluorescence, higher = more signal;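 further: lysate comes from COS7 cells expressing LAP1 and is applied at 0.3 µg/mL; score merges spot fluorescence near 667 nm with signal-to-noise over triplicate slides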
Sam68 (KHDRBS1) = assay: compounds binding KHDRBS1 protein – biochemical, small-molecule microarray, 635 nm fluorescence, primary screen (AID 1125); details: higher = more signal;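 further: score merges 667 nm channel intensity with signal to noise over triplicate slides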
[7] = test system: Chordin-like protein 2 (CHRDL2); assay: compounds binding chordin-like 2 – biochemical, small-molecule microarray, 635 nm fluorescence, primary screen (AID 1126); details: fluorescence 635 nm, higher = more signal;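 further: printed compound slides probed with Chrdl2 protein at 4 µg/mL for 1 h at 4 C; score merges 667 nm emission intensity with signal to noise over three replicate slides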
[8] = target: Concanavalin-A (Canavalia ensiformis) (UniProt P02866); assay: compounds binding concanavalin A lectin – biochemical, small-molecule microarray, Alexa647 label, 635 nm, artefact control for SMM control protein annotation, primary screen (AID 1127); details: ConA-A647 binding fluorescence, higher = more signal;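 further: z combines 667 nm emission intensity with signal-to-noise across three replicate slides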
[9] = compounds binding Alexa647 anti-His antibody – biochemical, small-molecule microarray, 635 nm fluorescence, artefact control for SMM control protein annotation, primary screen (AID 1128); details: higher = more signal;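 further: score merges feature fluorescence with signal-to-noise for each printed compound spot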
[10] = test system: Human papillomavirus type 1a E7 protein (residues 1-88); assay: HPV1a E7 small-molecule binders, primary screen, biochemical, small-molecule microarray, residues 1-88, 635 nm (AID 1129); details: small-molecule microarray binding, fluorescence 635 nm; higher = more signal
[11] = target: Focal adhesion kinase 1 (Homo sapiens) (UniProt Q05397); assay: PTK2 protein binding on printed compound slides – biochemical, small-molecule microarray, 635/667 nm fluorescence, BSA, DTT, primary screen (AID 1130); details: 635 nm fluorescence, higher = more signal;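 further: composite of spot emission at 667 nm and signal to noise over triplicate slides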
[12] = test system: Fibrinogen (Alexa647-labelled); assay: Alexa647-fibrinogen binding to printed small molecules – biochemical, small-molecule microarray, 635/667 nm fluorescence, artefact control for SMM control-protein annotation, profiling panel (AID 1131); details: fibrinogen-A647 binding fluorescence, higher = more signal;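 further: z-score merges 667 nm fluorescence with per-spot signal-to-noise over triplicate slides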
[13] = target: Follistatin (Homo sapiens) (UniProt P19883); assay: FST protein binding to printed compounds – biochemical, small-molecule microarray, 635/667 nm fluorescence, primary screen (AID 1132); details: 635 nm fluorescence, higher = more signal
[14] = target: Fibroblast growth factor 2 (Homo sapiens) (UniProt P09038); assay: basic fibroblast growth factor binding to printed compounds – biochemical, small-molecule microarray, 635/667 nm fluorescence, primary screen (AID 1133); details: FGF2, fluorescence 635/667, higher = more signal
[15] = JC-1 mitochondrial potential readout, lung cancer cells – cell-based, A549, JC-1 fluorescence, basal, 24 h, 100 nL, profiling panel (AID 1138); details: higher = more signal;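 further: A549 lung adenocarcinoma cells under basal conditions with no added stimulus; test concentration not given here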
Lefty1 = Lefty1 protein binding to printed compounds – biochemical, small-molecule microarray, 635/667 nm fluorescence, primary screen (AID 1139); details: fluorescence 635/667, higher = more signal
[16] = test system: wheat germ agglutinin (Triticum aestivum), Alexa647-labelled; assay: Alexa647-WGA lectin binding to printed small molecules – biochemical, small-molecule microarray, 635/667 nm fluorescence, artefact control for SMM control-protein annotation, profiling panel (AID 1140); details: WGA-A647 binding, 635 nm fluorescence, higher = more signal;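 further: score merges 667 nm feature emission with signal to noise over triplicate slides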
[17] = target: Luciferin 4-monooxygenase (Photinus pyralis) (UniProt P08659); assay: inhibition of purified Photinus pyralis luciferase – biochemical, luminescence, purified enzyme, 2006 set, primary screen (AID 1141); details: purified firefly luciferase, SteadyGlo luminescence, 30 min; higher = more signal, called active from +8 up or from −8 down;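 further: cell-free assay with purified firefly luciferase at 100 ng per well in PBS; test concentration not given here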
Chain of Luciferin 4-monooxygenase (Photinus pyralis) (P08659 whole entry, looked up): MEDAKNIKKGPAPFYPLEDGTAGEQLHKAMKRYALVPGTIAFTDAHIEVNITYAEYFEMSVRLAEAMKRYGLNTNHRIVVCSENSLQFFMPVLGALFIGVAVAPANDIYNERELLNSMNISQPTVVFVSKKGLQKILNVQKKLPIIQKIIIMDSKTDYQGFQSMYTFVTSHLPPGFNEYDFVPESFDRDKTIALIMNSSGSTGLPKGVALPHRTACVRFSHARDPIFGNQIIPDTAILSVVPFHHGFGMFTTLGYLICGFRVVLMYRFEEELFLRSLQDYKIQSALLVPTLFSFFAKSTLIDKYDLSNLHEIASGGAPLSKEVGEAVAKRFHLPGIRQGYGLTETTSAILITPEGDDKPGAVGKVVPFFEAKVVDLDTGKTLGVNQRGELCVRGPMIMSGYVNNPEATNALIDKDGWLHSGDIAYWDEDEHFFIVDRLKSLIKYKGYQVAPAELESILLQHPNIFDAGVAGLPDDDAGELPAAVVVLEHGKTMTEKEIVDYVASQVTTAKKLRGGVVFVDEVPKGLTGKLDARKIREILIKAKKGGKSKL

Chain of Fibroblast growth factor 2 (Homo sapiens) (P09038 whole entry, looked up): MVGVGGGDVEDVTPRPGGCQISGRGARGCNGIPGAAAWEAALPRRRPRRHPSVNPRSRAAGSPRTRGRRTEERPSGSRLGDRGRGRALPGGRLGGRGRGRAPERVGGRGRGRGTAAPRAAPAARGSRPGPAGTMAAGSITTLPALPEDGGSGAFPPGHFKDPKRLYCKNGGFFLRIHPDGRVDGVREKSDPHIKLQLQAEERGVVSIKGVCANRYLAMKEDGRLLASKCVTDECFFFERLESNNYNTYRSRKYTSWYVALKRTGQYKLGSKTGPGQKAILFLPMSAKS
Chain of Concanavalin-A (Canavalia ensiformis) (P02866 whole entry, looked up): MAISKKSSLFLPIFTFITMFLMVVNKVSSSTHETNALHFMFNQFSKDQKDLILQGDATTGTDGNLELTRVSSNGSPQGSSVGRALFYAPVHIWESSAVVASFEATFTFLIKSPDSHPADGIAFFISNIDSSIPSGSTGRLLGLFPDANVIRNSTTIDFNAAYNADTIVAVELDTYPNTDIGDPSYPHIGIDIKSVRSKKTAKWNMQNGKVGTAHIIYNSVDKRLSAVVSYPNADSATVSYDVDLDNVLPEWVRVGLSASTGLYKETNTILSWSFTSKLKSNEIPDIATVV
Chain of Albumin (Bos taurus) (P02769 whole entry, looked up): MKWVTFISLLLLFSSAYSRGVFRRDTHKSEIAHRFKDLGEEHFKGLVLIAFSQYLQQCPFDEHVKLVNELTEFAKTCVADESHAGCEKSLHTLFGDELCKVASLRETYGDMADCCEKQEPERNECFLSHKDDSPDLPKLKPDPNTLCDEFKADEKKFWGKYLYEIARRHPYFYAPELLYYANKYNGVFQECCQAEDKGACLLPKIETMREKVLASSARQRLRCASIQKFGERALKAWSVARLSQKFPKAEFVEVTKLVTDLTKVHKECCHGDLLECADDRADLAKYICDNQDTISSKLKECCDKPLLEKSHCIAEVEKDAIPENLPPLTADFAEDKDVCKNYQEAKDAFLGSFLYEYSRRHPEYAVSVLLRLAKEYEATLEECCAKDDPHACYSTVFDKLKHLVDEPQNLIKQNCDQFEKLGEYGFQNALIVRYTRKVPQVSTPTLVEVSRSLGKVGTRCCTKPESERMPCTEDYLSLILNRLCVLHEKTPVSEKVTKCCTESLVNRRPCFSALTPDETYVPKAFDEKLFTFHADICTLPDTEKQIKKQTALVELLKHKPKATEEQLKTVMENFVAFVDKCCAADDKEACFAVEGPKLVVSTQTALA
Chain of Follistatin (Homo sapiens) (P19883 whole entry, looked up): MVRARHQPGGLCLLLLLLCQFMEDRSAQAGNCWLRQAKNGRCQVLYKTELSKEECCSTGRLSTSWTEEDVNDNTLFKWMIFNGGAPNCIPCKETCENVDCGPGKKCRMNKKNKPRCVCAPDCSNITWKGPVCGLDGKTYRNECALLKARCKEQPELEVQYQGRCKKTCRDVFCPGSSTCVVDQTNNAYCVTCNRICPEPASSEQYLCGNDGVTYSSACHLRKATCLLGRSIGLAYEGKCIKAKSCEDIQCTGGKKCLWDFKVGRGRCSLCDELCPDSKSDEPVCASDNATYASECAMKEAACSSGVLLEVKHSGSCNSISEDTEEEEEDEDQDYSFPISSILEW
Chain of Focal adhesion kinase 1 (Homo sapiens) (Q05397 whole entry, looked up): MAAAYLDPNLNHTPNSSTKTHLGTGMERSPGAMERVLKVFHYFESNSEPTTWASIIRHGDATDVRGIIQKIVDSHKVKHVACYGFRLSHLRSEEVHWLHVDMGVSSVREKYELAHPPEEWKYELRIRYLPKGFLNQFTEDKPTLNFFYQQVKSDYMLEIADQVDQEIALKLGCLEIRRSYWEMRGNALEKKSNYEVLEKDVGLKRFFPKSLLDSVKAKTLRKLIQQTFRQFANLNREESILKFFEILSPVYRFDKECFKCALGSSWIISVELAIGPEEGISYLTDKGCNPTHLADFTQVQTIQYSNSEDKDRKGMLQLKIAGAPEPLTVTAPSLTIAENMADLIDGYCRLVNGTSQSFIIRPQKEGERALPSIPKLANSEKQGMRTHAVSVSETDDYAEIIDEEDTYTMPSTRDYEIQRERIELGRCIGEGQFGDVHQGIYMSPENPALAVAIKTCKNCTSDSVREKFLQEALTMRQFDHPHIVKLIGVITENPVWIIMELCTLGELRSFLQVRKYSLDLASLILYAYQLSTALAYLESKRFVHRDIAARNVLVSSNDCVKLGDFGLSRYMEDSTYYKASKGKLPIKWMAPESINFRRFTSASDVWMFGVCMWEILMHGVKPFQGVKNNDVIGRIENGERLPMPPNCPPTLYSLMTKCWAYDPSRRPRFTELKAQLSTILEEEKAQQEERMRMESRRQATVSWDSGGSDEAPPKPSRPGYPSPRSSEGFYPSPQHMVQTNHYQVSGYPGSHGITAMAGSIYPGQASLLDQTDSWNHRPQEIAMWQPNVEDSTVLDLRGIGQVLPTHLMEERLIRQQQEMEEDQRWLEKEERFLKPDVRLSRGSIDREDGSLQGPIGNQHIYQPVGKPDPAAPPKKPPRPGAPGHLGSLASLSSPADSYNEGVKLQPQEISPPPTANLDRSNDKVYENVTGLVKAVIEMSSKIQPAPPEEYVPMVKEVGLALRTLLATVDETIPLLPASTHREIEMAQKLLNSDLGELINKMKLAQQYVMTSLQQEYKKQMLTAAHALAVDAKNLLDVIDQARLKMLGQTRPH

Compound | composite z-score (Albumin (Bos taurus)) | composite Z-score [1] | composite z-score [2] | composite z-score [3] | composite z-score [4] | composite z-score [5] | composite z-score [6] | composite z-score (Sam68 (KHDRBS1)) | composite z-score [7] | composite z-score [8] | composite z-score [9] | composite z-score [10] | composite z-score [11] | composite z-score [12] | composite z-score [13] | composite z-score [14] | z-score [15] | composite z-score (Lefty1) | composite z-score [16] | z-score [17]
NC(=O)N1C(=O)C2C(C1=O)C1C=C(CCCO)C2C(C2CC2)N1Cc1cc2c(cc1Br)OCO2 (stereo not given) | 0.277 | 0.0861 (inactive) | 0.0242 | -0.112 | 0.877 | 0.872 | -0.0694 | -0.989 | -0.667 | -0.0295 | 1.06 | -1.06 | 0.164 | 0.928 | 0.246 | -0.407 | 0.158 | 0.969 | 0.847 | -1.13 (inactive)
C=CC[C@]12N=C(c3ccc(OCCCO)cc3)O[C@H]1c1ccccc1N(CCS(=O)(=O)c1ccccc1)C2=O | 0.922 | 0.526 (inactive) | -0.0728 | -0.0692 | 0.727 | 1.12 | 0.486 | 1.3 | 0.873 | 1.18 | 1.66 | 1.23 | 0.472 | 0.971 | 1.15 | 1.38 | 0.337 | 1.05 | 0.97 | -12.4 (active)
CCCNC(=O)[C@@]1(Sc2ccc(C)cc2)CC(=O)N(Cc2ccccc2C(F)(F)F)[C@@H]1c1ccc(CO)cc1I | 0.31 | 0.222 (inactive) | 0.0696 | -0.123 | 0.624 | 1.82 | 0.116 | 1.29 | 0.315 | 0.435 | -0.132 | 0.934 | 0.0382 | 0.956 | 1.36 | 0.76 | -0.722 | 0.849 | 0.28 | 0.262 (inactive)
C#CCN1[C@H](/C=C/C2CC2)[C@H](Cc2ccccc2)OC(=O)[C@@H]1Cc1ccccc1 | -0.159 | -0.95 (inactive) | -0.124 | -0.0759 | 0.2 | 0.24 | 0.092 | 0.257 | 0.509 | 0.0816 | 0.924 | 0.743 | 0.229 | 0.884 | 0.578 | 0.242 | 3.8 | 0.536 | -0.153 | -0.373 (inactive)
NC(=O)[C@@H]1[C@H]2C(=O)O[C@H](c3ccccc3)[C@H](c3ccccc3)N2[C@H](c2ccc(O)cc2)[C@@]12C(=O)Nc1ccc(C#CC3=CCCCC3)cc12 | 0.299 | 1.1 (inactive) | 0.81 | -0.117 | 0.411 | 2 | 0.331 | 0.449 | -0.0967 | 0.426 | 1.43 | 1.18 | 0.284 | 0.789 | 1.02 | -0.201 | -2.5 | 0.847 | 1.03 | -0.589 (inactive)
COC(=O)[C@@]1(CCC(=O)OC(C)(C)C)N=C(c2ccc(OCCCO)cc2)O[C@H]1c1ccccc1 | -0.735 | 0.21 (inactive) | -0.0716 | 0.0464 | 0.687 | 2.16 | 0.637 | -0.297 | 0.0741 | 0.57 | 0.467 | 0.896 | 0.517 | 0.554 | 0.693 | 0.989 | -0.4 | -0.85 | 0.492 | -5.22 (inactive)
CCOC(=O)C[C@H]1[C@H](OC(=O)c2ccc(C(=O)c3ccccc3)cc2)[C@@H](NC(=O)Cc2ccc(OC)cc2)c2cc(OCCCO)ccc2N1C(=O)c1ccc2ccccc2n1 | 0.701 | 0.0505 (inactive) | -0.0445 | -0.0868 | 0.151 | 1.34 | 0.493 | 1.09 | -0.0473 | 0.818 | 0.325 | 0.727 | -0.314 | 0.858 | 0.513 | 0.312 | 0.842 | 0.735 | -0.028 | -0.849 (inactive)
COC(=O)[C@@]1(Cc2ccccc2)[C@H]2c3cc(C(=O)N(C)C)n(CCc4c[nH]c5ccc(O)cc45)c3C[C@H]2CN1C(=O)c1ccccc1 | 1.01 | 0.492 (inactive) | 0.238 | 0.153 | 0.858 | 2.15 | 1.29 | 0.878 | -0.676 | 0.0221 | 1.53 | 1.23 | 0.772 | -0.0969 | 1.35 | -0.0235 | -0.409 | 0.171 | 0.173 | -2.82 (inactive)
